# Reference: ChEMBL document CHEMBL3433997, “St. Jude Leishmania screening dataset” (2016)
# Biological target: Glucose transporter (Leishmania mexicana) (UniProt O61059)
# Assay: ST_JUDE_LEISH: Cytotoxicity at 2uM final concentration against transgenic Leishmania Mexicana promastigotes LmGT2 that are glucose transport deficient and complemented with the L. Mexicana glucose transporter 2. Activity is measured by DNA content using SYBR green in vitro
# Assay type: functional
row,Compound,inhibition
1,O=C(CCC1CCCCC1=O)c1ccccc1 (stereo not given),1.52%
2,Cc1cc(C)c(-c2n[nH]c3c2C(c2cccc(Cl)c2)N(Cc2ccco2)C3=O)c(O)c1 (stereo not given),1.37%
3,O=[N+]([O-])c1cc2c(cc1C=NNc1nc(=Nc3ccccc3)[nH]c(=Nc3ccccc3)[nH]1)OCO2,-2.69%
4,O=C(Nc1cccc(CN2CCCN(Cc3ccc4c(c3)OCO4)CC2)c1)c1ccc2ccccc2c1,-7.63%
5,COc1ccc(C(=O)O)cc1OCc1ccccc1,0.75%
6,C=CC[C@H](C[C@H](O)[C@H](Cc1ccccc1)NC(=O)c1nn(-c2ccccc2)nc1C)C(=O)NC1CCCCC1,2.36%
7,CC1CCN(C(=O)C(Cc2c[nH]c3ccccc23)NS(=O)(=O)c2ccc(Cl)cc2)CC1 (stereo not given),-0.09%
8,O=C(Nc1ccc(F)c(Cl)c1)NC1CCN(c2ccnc3cc(Cl)ccc23)C1 (stereo not given),8.81%
9,Cc1cccc2nc(-c3cccc(-c4cccc(CNCCN5CCNCC5)c4)c3)[nH]c12,0.48%
10,CCOC(=O)c1cccc(NC(=O)Nc2cccc(-c3ncc(OCCCN)c4c3nc(-c3nonc3N)n4CC)c2)c1,3.37%
11,COC(=O)c1ccc2nc(-c3ccc(C(=O)NCc4ccc(Cl)c(Cl)c4)cc3)[nH]c2c1,3.51%
12,O=[N+]([O-])c1cccc(-n2nc(NCc3ccc(Cl)cc3)nc2-c2ccc(F)c(C(F)(F)F)c2)c1,0.17%
13,Nc1nc(N)c2cc(Cc3ccccc3Cl)cnc2n1,1.45%
14,CN(C)CCCOC(=O)c1cc2cc(-c3ccccc3)ccc2n1S(=O)(=O)Cc1ccccc1,1.19%
15,CCOC(=O)C(=O)N1c2ccc(OCC)cc2-c2c(ssc2=S)C1(C)C,6.04%
16,CC(C)[C@H]1CC[C@H](C)C[C@@H]1OC(=O)N[C@@H](Cc1ccc(O)cc1)C(=O)NC1CCN(Cc2ccc(OCCCN(C)C)cc2)C1 (stereo not given in full),3.06%
17,CNCc1cccc(-c2ccc3ccnc(N)c3c2)c1,7.76%
18,CCN1CCC(N(Cc2ccc(-c3ccc(C(F)(F)F)cc3)cc2)C(=O)Cn2c(SCc3ccc(F)cc3)nc(=O)c3c2CCC3)CC1,-2.05%
19,Cc1cc(N[C@@H](Cc2ccccc2)C(=O)Nc2ccccc2)nc(NCC2CCCCC2)n1,10.7%
20,Nc1nccc2ccc(-c3ccsc3)cc12,4.09%

row,Compound,inhibition
1,C[C@H](NC(=O)c1c(CN2CCN(C(=O)C(C)(C)C)CC2)c(-c2cccs2)nc2ccccc12)C1CCCCC1,2.24%
2,Cc1cnc(NCC2CCCCC2)nc1NCC(=O)Nc1ccccc1,6.18%
3,CN1CCc2ccc(NC(=O)Nc3ccc(Cl)c(Cl)c3)cc2C1,3.54%
4,Cc1ccc(C(CC(=O)Nc2nccs2)c2ccc(OC(C)C)cc2)cc1 (stereo not given),-1.31%
5,Cn1c(NC(=O)CCCCCNC(=O)c2ccc(O)c(-c3ccc(Cl)c(Cl)c3)c2)nc2ccccc21,2%
6,CCN(CC)CCCC(C)N=c1cc(C=Cc2ccc([N+](=O)[O-])cc2)[nH]c2ccc(OC)cc12 (stereo not given),2.98%
7,O=C(NC1CCCCC1)N(Cc1cccc(-c2cccc(CNC3CCCC3)c2)c1)C1CCN(Cc2ccccc2)CC1,7.71%
8,CNCCNCc1cccc(-c2cccc(-c3nc4cc(C(F)(F)F)ccc4[nH]3)c2)c1,0.13%
9,COc1ccc2[nH]c(C)cc(=NN=Cc3ccccc3F)c2c1,-2.38%
10,CCN(CCCN1CCCCC1)c1cc(C)nc(Nc2cc(F)cc(F)c2)n1,4.62%
11,CNC(=O)c1cc(S(=O)(=O)N2CCN(c3ccccn3)CC2)c(C)s1,1.44%
12,COc1ccc2nc(N)nc(C)c2c1,2.78%
13,CCCC1N=C(N)N=C(N)N1c1ccc(Cl)cc1 (stereo not given),2.31%
14,O=C(c1cccc(COc2ccc3c(c2)CCN(C2CCCC2)CC3)c1)N1CCN(c2ccncc2)CC1,7.88%
15,CN1CCCC1CCNc1ncc2c(-c3ccc(NC(=O)Nc4cc(C(F)(F)F)ccc4F)cc3)nn(C)c2n1 (stereo not given),3.95%
16,CC(C)N1CCC(N(Cc2ccc(-c3ccc(C(F)(F)F)cc3)cc2)C(=O)Cn2c(SCc3cccc(F)c3F)cc(=O)c3ccccc32)CC1,0.55%
17,Cc1noc(C)c1-c1ccc2c(Nc3cccc4c3-c3ccccc3C4=O)c(C(=O)NCc3ccccc3I)cnc2c1,6.11%
18,COc1cc2c(cc1OCCN1CCC(N)CC1)N(C(=O)/C=C/c1ccccc1Cl)CC2,12.8%
19,N#Cc1cccc(C(=O)Nc2ccc(-c3cccc(CN4CCC(O)CC4)c3)cc2)c1,-0.04%
20,Cc1cc(F)ccc1Oc1nc(Nc2ccc(N3CCOCC3)c(F)c2)nc2c1S(=O)(=O)CCC2,2.35%
